Screening data (PubChem)
An excerpt weighted towards active compounds, which were near 7.1% of everything screened.
ATXN2 expr inh: Primary qHTS for Inhibitors of ATXN expression. HEK-293 ATXN2-luciferase reporter, luminescence, 24 h. Potency, µM (highest dose often 57 µM), hits mostly inhibitors. actives 0.72% (n = 360,000). AID 1745845, 2022; note: nearly all actives have a fitted effect of over 55% in size
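qHTS (up to 57 uM final) was run with 24 h compound exposure of reporter cells at 37 °C. Each well was multiplexed: SteadyGlo luminescence measured ATXN2-luciferase expression after a fluorogenic Gly-Phe-AFC viability readout (25 uM final).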
PINK1 expr mod: A Quantitative High throughput Screen to Identify Chemical Modulators of PINK1 Expression; AID 624263, 2012; PINK1 immunofluorescence, high-content cytometry, 24 h; actives 0.2% (n = 410,000); Potency, µM (doses to about 76.6 µM), hits mostly activators; active = well fitted activation curve with a large enough effect; inconclusive = small, poorly fitted or top-dose-only effect; cell line not stated here; note: nearly all actives have a fitted effect of over 65% in size
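A stable cell line was treated with compounds at 5 concentrations for 24 hours, with CCCP as control. PINK1 levels and mitochondrial localization were measured by immunofluorescence with mitochondrial, cell and nuclear markers after fixation, read by laser-scanning cytometry.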
IL1B secr inh: qHTS for Inhibitors of Inflammasome Signaling: IL-1-beta AlphaLISA Primary Screen. THP-1 LPS/ATP IL-1B secretion, AlphaLISA, 16 h; active compounds read low. activity change, % at 57.5 µM. actives 4.7% (n = 360,000). AID 743279, 2014; in the data active = activity change below about -50%; inconclusive = mostly about -30% to -49%
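THP-1 cells pretreated 1 hr with compounds (up to 57.5 uM final), then stimulated with LPS (250 ng/mL final) plus ATP (1.25 mM final); secreted IL-1B measured by AlphaLISA after 16 hr, decreased signal indicating inhibition.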
ATXN viability: Viability Counterscreen for Primary qHTS for Inhibitors of ATXN expression | S2 cells (HEK-293 line with an ATXN2-luciferase reporter) viability, CellTiter-Fluor protease fluorescence, 24 h | Potency, µM (series often up to 56.7 µM), hits mostly cytotoxic | actives 0.49% (n = 400,000) | AID 651635, 2014; note: nearly all actives have a fitted effect of over 40% in size
MCF10A rerep: A quantitative high throughput screen for small molecules that induce DNA re-replication in MCF 10a normal breast cells | actives 2.9% (n = 350,000) | Potency, µM (titrated, usually from 46.1 µM), hits mostly activators | MCF 10A DNA re-replication, Hoechst nuclear intensity, 48 h; note: nearly all actives have a fitted effect of over 50% in size
SW480 rerep: A quantitative high throughput screen for small molecules that induce DNA re-replication in SW480 colon adenocarcinoma cells | SW480 DNA re-replication, Hoechst DNA content imaging, 48 h | Potency, µM (titrated, usually from 46.1 µM), actives largely listed as activators | actives 1.8% (n = 340,000) | AID 624297, 2012; note: nearly all actives have a fitted effect of over 55% in size
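Quantitative HTS format with DMSO vehicle controls; 48 hr drug incubation at 37 C, then 40 min Hoechst staining and scanning imager measurement at 405 nm excitation.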
Large screens that a line does not name were inactive. Unless noted, calls come from the whole dose curve; as a rule, active = well fitted curve in the direction sought with a large enough effect; inconclusive = small, poorly fitted or top-dose-only effect, or another doubt; inactive = no such curve, though single readings can be large; an effect the other way counts as inactive or inconclusive.

CS(=O)(=O)N(CC(=O)Nc1ccc2c(c1)OCO2)c1ccccc1	MCF10A rerep 20.6µM
COc1ccc(NC(=O)C#Cc2ccccc2)cc1	MCF10A rerep inconclusive, SW480 rerep inconclusive (no result: IL1B secr inh)
O=C(Nc1cc(Sc2ccccn2)cc([N+](=O)[O-])c1)c1ccc(Cl)cc1	IL1B secr inh -66, MCF10A rerep inconclusive
O=C(Cc1cc2ccccc2o1)NCc1ccc(F)cc1	MCF10A rerep 11.6µM, SW480 rerep inconclusive (no result: ATXN2 expr inh)
CC(C)(C)C(=O)Cn1c(=O)n(CCCCCC(=O)NCc2ccccc2Cl)c(=O)c2sccc21	none (no result: ATXN2 expr inh, IL1B secr inh, ATXN viability, MCF10A rerep, SW480 rerep)
O=C(Nc1ccc(Oc2ccccc2)cc1)C1CCCO1 (centres undefined)	MCF10A rerep 7.3µM, SW480 rerep inconclusive
COc1ccc(CN2CCCC(CO)(Cc3ccc(F)cc3)C2)cc1C (centres undefined)	ATXN2 expr inh inconclusive, IL1B secr inh -61, MCF10A rerep inconclusive
COC(=O)C1=C(C)N(Cc2ccccc2)C(=NCC(C)C)N[C@H]1c1ccccc1	ATXN2 expr inh inconclusive, PINK1 expr mod inconclusive, IL1B secr inh inconclusive, ATXN viability inconclusive, MCF10A rerep inconclusive
Cc1cc2ncc(C(N)=O)cn2n1	SW480 rerep 4.1µM
Oc1cc(OCc2ccccc2)ccc1-c1[nH]ncc1-c1ccccc1	ATXN2 expr inh inconclusive, IL1B secr inh -101, ATXN viability inconclusive, MCF10A rerep 23µM
Cc1ccc(SCC(=O)N2c3ccccc3Sc3ccccc32)cc1	MCF10A rerep 7.31µM
Oc1ccc(-c2nc(-c3ccc(F)cc3)c(-c3ccncc3)[nH]2)cc1	ATXN2 expr inh inconclusive, SW480 rerep 3.5µM
CCOc1cccc2sc(N(Cc3cccnc3)C(=O)C3CCCCC3)nc12	none (no result: ATXN2 expr inh, IL1B secr inh, ATXN viability, MCF10A rerep, SW480 rerep)
O=C1Nc2ccc(Br)cc2C1=C1CCCCC1	MCF10A rerep 18.4µM, SW480 rerep inconclusive
NC(=O)c1ccccc1NC(=O)Cn1nc(Cc2cccnc2)c2ccccc2c1=O	none (no result: ATXN2 expr inh, IL1B secr inh, ATXN viability, MCF10A rerep, SW480 rerep)
COc1ccc(NC(=O)CN(C)CC(=O)Nc2cccc3ccccc23)c(OC)c1	none
Cc1cc2ccccn2c1C(=O)c1ccc(Cl)c([N+](=O)[O-])c1	IL1B secr inh -75
COc1ccc2c(c1)c1c(c(=O)n(-c3ccc(F)c(Cl)c3)c(=O)n1Cc1ccccc1F)n2C	none (no result: IL1B secr inh, MCF10A rerep, SW480 rerep)
CC1CCCN(CCCOc2ccccc2-c2ccccc2)C1 (centres undefined)	IL1B secr inh -81.6, ATXN viability inconclusive
COc1ccccc1N1CCN(c2nc(C)nc3c2oc2ccccc23)CC1	ATXN2 expr inh 35µM, ATXN viability inconclusive, MCF10A rerep inconclusive, SW480 rerep inconclusive
CSc1cccc(NC(=O)c2ccc3c(c2)c(C)c(C)n3Cc2ccc(F)cc2)c1	none (no result: ATXN2 expr inh, IL1B secr inh, ATXN viability, MCF10A rerep, SW480 rerep)
CC(C)(CO)NCc1cccs1	SW480 rerep 1.3µM (no result: ATXN2 expr inh)
COc1cccc(CNC(=O)CCc2c(C)nc3c4c(C)cc(C)nc4nn3c2C)c1	none (no result: ATXN2 expr inh, IL1B secr inh, ATXN viability, MCF10A rerep, SW480 rerep)
O=C1/C(=C\c2cccc(O)c2O)SC(=S)N1Cc1ccccc1	ATXN2 expr inh inconclusive, PINK1 expr mod inconclusive, IL1B secr inh -98, MCF10A rerep inconclusive, SW480 rerep 18µM (no result: ATXN viability)
Cc1c(Cl)cccc1NC(=S)NCC1COc2ccccc2O1 (centres undefined)	PINK1 expr mod inconclusive, IL1B secr inh -68, MCF10A rerep inconclusive
Cc1cnc2ccc(I)cc2c1/C=C/c1ccc(N(C)C)cc1	none (no result: ATXN2 expr inh, IL1B secr inh, ATXN viability, MCF10A rerep, SW480 rerep)
N#Cc1c(-c2ccccc2)nc(SCC(=O)N(c2ccccc2)c2ccccc2)[nH]c1=O	none
Cc1oc(-c2ccccc2NC(=O)c2cccnc2)nc1CNC(=O)c1ccc(N(C)C)cc1	ATXN viability inconclusive (no result: ATXN2 expr inh, IL1B secr inh, MCF10A rerep, SW480 rerep)
CCN(CC(=O)Nc1ccc(NC(C)=O)cc1)C(=O)CCCN1C(=O)c2ccccc2C1=O	none
Cc1cc(=O)n(CC(=O)N2CCCc3ccccc32)c2c1c(C)nn2-c1cccc(F)c1	none (no result: IL1B secr inh, MCF10A rerep, SW480 rerep)
COc1ccc(NC(=O)c2cn3c4c(ccc(Cl)c4c2=O)OC(C)C3)cc1OC (centres undefined)	none (no result: IL1B secr inh, MCF10A rerep, SW480 rerep)
O=C(Nc1ccc([N+](=O)[O-])c(NC(=O)C2CCCO2)c1)C1CCCO1 (centres undefined)	none
CCCC(NCC(O)COc1ccc(-c2ccccc2)cc1)c1ccccc1 (centres undefined)	ATXN2 expr inh 19µM, IL1B secr inh -77, ATXN viability inconclusive, MCF10A rerep 4.1µM, SW480 rerep 5.2µM
CCOC(=O)C1CCN(C(=O)c2ccc(C)o2)CC1	ATXN viability inconclusive
